Experimental data published in PubChem BioAssay AID485364 (National Center for Advancing Translational Sciences (NCATS), 2010).
About 11,000 (3.1%) of roughly 360,000 compounds were called active. About 4% were inconclusive and are not listed. The call rests on the fitted dose curve; in most records, active means well fitted inhibition curve with a large enough effect; inconclusive means small, poorly fitted or top-dose-only effect; inactive means no such curve, though single readings can be large or run the other way. What follows is part of a selection rich in actives, with near analogues and random picks from the rest.

The compounds below were run against Schistosoma mansoni thioredoxin glutathione reductase (TGR) (UniProt Q962Y6) (assay: qHTS Assay for the Inhibitors of Schistosoma Mansoni Peroxiredoxins). Settings: purified TGR, DTNB reduction, TNB absorbance 405 nm; series mostly up to 114 µM; activity change, negative = inhibition: at the top concentration.
Method in brief: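 TGR 20 nM + NADPH 100 uM (dispensed conc.), cpd preinc 15 min RT; start with NADPH (500 uM addition) then DTNB (15 mM addition). Kinetic TNB absorbance, 405 nm filter. Four-parameter Hill fit across titration.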
Further: nearly all actives have a fitted effect of over 60% in size.
On the % scale 0 is the no-effect control and ±100 the full control effect; potency means the concentration at half of the fitted maximal effect.

Row | Compound | activity change, negative = inhibition | Potency
1 | COc1ccc(CCNc2ncnc3c2cnn3-c2ccc(C)cc2)cc1 | -0.478% (inactive) | –
2 | COC(=O)c1nc(NC(=O)c2ccc(Cl)cc2)n[nH]1 | – | 39.8 µM (active)
3 | COc1ccc(-c2nc(Cn3c(=O)cc(C)c4c(C)nn(-c5ccccc5)c43)c(C)o2)cc1OC | 5.92% (inactive) | –
4 | CCOc1cccc2cc(-c3cn4c(n3)sc3cc(C)ccc34)c(=O)oc12 | 1.43% (inactive) | –
5 | CN(Cc1ccccn1)Cc1nc(-c2ccc(Cl)cc2)no1 | – | 28.2 µM (active)
6 | CCCc1nn2c(=O)cc(COC(=O)c3ccc(NC(=O)C(C)Oc4ccccc4)cc3)nc2s1 (centres undefined) | -1.34% (inactive) | –
7 | CC(=O)c1ccc(NC(=O)N[C@@H](Cc2ccccc2)C(=O)O)cc1 | 2.42% (inactive) | –
8 | CC(=O)c1ccc(NS(=O)(=O)c2ccc(-c3cc(C)no3)s2)cc1 | -8.37% (inactive) | –
9 | Cc1ccc(N2C(=O)C3C4C=CC(CC4)C3C2=O)cc1Cl (centres undefined) | – | 25.1 µM (active)
10 | COc1ccc(CC(=O)Nc2nnc3n2CCS3)cc1OC | -0.169% (inactive) | –
11 | C/C=C(\C)C(=O)N1CC2(CC(c3cccc(NC(=O)CCCCC)c3)=NO2)C[C@@H]1C(N)=O (some centres undefined) | -7.23% (inactive) | –
12 | COc1ccc(CNc2nc(-c3ccc(Cl)cc3)nn2S(=O)(=O)c2ccc(C)cc2)cc1 | -0.796% (inactive) | –
13 | CCS(=O)(=O)N1CCc2cc(C(=O)N3CCN(c4ccccc4OC)CC3)ccc21 | -8.48% (inactive) | –
14 | Cn1c(NN)nc2sc3c(c2c1=O)CCC3 | 0.729% (inactive) | –
15 | CC(=O)c1ccc(NC(=O)c2nc3nc(C)cc(C(F)F)n3n2)cc1 | -2.5% (inactive) | –
16 | O=C(NCCCO)c1nn(-c2ccc(Cl)cc2)nc1CO | 5.54% (inactive) | –
17 | Cc1cc(C)cc(OCC(=O)Nc2nc(-c3ccc(F)cc3)ns2)c1 | 6.53% (inactive) | –
18 | Cc1ccc(NC(=O)NC(C)c2c(-n3cccc3)sc(C)c2C)c(C)c1 (centres undefined) | -2.64% (inactive) | –
19 | NC(=O)c1c(NC(=O)CSc2nnc(-c3ccco3)n2N)sc2c1CCCC2 | – | 11.2 µM (active)
20 | COc1cc(Cl)c(C)cc1NC(=O)CSc1nnc(-c2ccco2)n1CC(C)C | – | 25.1 µM (active)
21 | Cc1cc(Br)ccc1NC(=O)Cn1cnc2sc(C)c(S(=O)(=O)N3CCN(C)CC3)c2c1=O | -2.56% (inactive) | –
22 | CC(OC(=O)c1ccc2noc(-c3ccccc3)c2c1)C(N)=O (centres undefined) | – | 35.5 µM (active)
23 | CCOC(=O)COc1cc(OCC(=O)OCC)c2c(=O)cc(-c3ccccc3)oc2c1 | -8.08% (inactive) | –
24 | O=C(CSc1nc2c(c(=O)[nH]1)CN(Cc1ccc3c(c1)OCO3)CC2)Nc1cc(F)ccc1F | -9.35% (inactive) | –
25 | Cc1ccc(N(Cc2cc(=O)[nH]c3ccccc23)C(=O)CCl)cc1 | – | 3.16 µM (active)

Row | Compound | activity change, negative = inhibition | Potency
26 | O=C(Nc1ccc(-c2nc3cc(NC(=O)c4ccccc4Cl)ccc3o2)cc1)c1ccccc1Cl | 2.81% (inactive) | –
27 | Cc1c(Cl)cccc1NC(=S)NCc1ccc2c(c1)OCO2 | 3.48% (inactive) | –
28 | O=C(CSc1nnc(-c2cccnc2)n1CCc1ccccc1)NCc1ccccc1 | -0.337% (inactive) | –
29 | O=C(CN1CCOCC1)N/N=C/c1ccc(-c2ccc(Br)cc2)o1 | 4.92% (inactive) | –
30 | NS(=O)(=O)c1ccc(NC(=S)NC(=O)c2cccc(Br)c2)cc1 | – | 15.8 µM (active)
31 | CCCn1c2ccccc2c2cnn(CC(=O)N(CC)c3cc(C)ccc3C)c(=O)c21 | 3.15% (inactive) | –
32 | CCOc1ccccc1NC(=S)NC(=O)CCc1ccccc1 | – | 7.94 µM (active)
33 | O=C(CSc1nnc(CNC(=O)c2ccccc2)n1-c1ccc(F)cc1)Nc1ccccc1F | -11.6% (inactive) | –
34 | COc1ccc(C(=O)NCCNc2ccc([N+](=O)[O-])cn2)cc1 | -19.1% (inactive) | –
35 | CCOC(=O)c1c(NC(=O)c2cc(-c3ccc(Cl)cc3)on2)sc2c1CCCC2 | -7.21% (inactive) | –
36 | CCn1c(=O)cc(SCC(=O)NCc2ccc3c(c2)OCO3)c2ccccc21 | -0.229% (inactive) | –
37 | O=C1CC[C@H](O)CCN1[C@H](CSc1ccc(Br)cc1)Cc1ccccc1 | -6.32% (inactive) | –
38 | Cc1nc2nc(SCC(=O)N(Cc3ccccc3)C(C)C)nn2c(C)c1Cc1ccccc1Cl | -0.675% (inactive) | –
39 | O=C(CSc1nnc(-c2cccs2)n1Cc1ccco1)c1ccc2c(c1)OCO2 | -30.2% (inactive) | –
40 | COC(=O)c1sccc1NC(=O)c1ccc(Cl)cc1 | -1.81% (inactive) | –
41 | Cn1cnc([N+](=O)[O-])c1Sc1n[nH]c(N)n1 | – | 10 µM (active)
42 | COc1ccc(OC)c(CNC(=O)Cn2nc(C)c3c(C)n(-c4ccccc4)nc3c2=O)c1 | -0.771% (inactive) | –
43 | CCOC(=O)N1CCc2c(sc3c2c(=O)n(Cc2ccccc2)c(=O)n3CC(=O)Nc2cccc(C)c2)C1 | -0.288% (inactive) | –
44 | COc1ccc2c(C(=O)c3ccc(C)cc3)n(CCC(N)=O)[n+]([O-])c2c1 | 7.84% (inactive) | –
45 | COc1cccc(NC(=O)CSC2=Nc3ccccc3C3=NC(CC(=O)NC4CCCCC4)C(=O)N23)c1 (centres undefined) | 3.31% (inactive) | –
46 | COC(=O)Cc1ccc(NC(=S)NCc2ccco2)cc1 | -28.3% (inactive) | –
47 | COc1ccc(Cl)cc1NC(=O)CSc1nc(-c2cccs2)cc(C(F)(F)F)n1 | -0.774% (inactive) | –
48 | COC(=O)c1nc(NC(=O)c2ccc(C(C)(C)C)cc2)n[nH]1 | 3.65% (inactive) | –
49 | O=S(=O)(c1ccc(Cl)cc1)c1nc(-c2ccco2)oc1N1CCCCC1 | – | 14.1 µM (active)
50 | O=[N+]([O-])c1cc(C(F)(F)F)ccc1NN=C1CCCC1 | -15.3% (inactive) | –

Row | Compound | activity change, negative = inhibition | Potency
51 | O=C(CCNS(=O)(=O)c1ccccc1C(F)(F)F)NCc1ccc2c(c1)OCO2 | -10.5% (inactive) | –
52 | CCCCNC(=O)C1CCCN(c2nnc(C)c3c(C)n(-c4ccc(Cl)cc4)nc23)C1 (centres undefined) | -3.38% (inactive) | –
53 | NS(=O)(=O)c1ccc(NC(=O)COC(=O)c2ccco2)cc1 | -0.38% (inactive) | –
54 | O=S(=O)(c1ccc(Cl)cc1)c1nnn2c1nc(NC1CCCC1)c1sccc12 | 2.43% (inactive) | –
55 | Cc1ccc(/C=C/C(=O)OCC(=O)NCc2ccc(Cl)cc2)o1 | – | 25.1 µM (active)
56 | NS(=O)(=O)c1ccc(NC(=S)NC(=O)c2cccnc2)cc1 | – | 22.4 µM (active)
57 | CCOc1ccc(CNC(=O)C2CCCN(S(=O)(=O)N(CC)c3ccc(OCC)cc3)C2)cc1 (centres undefined) | -9.5% (inactive) | –
58 | CCOC(=O)c1cnc(COc2ccccc2Cl)[nH]c1=O | 9.04% (inactive) | –
59 | CCOc1ccc(NC(=O)c2cnn(-c3ccccc3)c2-n2cccc2)cc1 | -1.01% (inactive) | –
60 | O=C1CCCCC1C(=O)c1ccccc1 (centres undefined) | -13.6% (inactive) | –
61 | Cc1ccc(OC(=O)CSc2nnc(-c3cccs3)o2)cc1 | -0.547% (inactive) | –
62 | CCCN(CCC)CCNC(=O)Cn1cnc2sc(C)c(S(=O)(=O)N3CCC(C)CC3)c2c1=O | -0.546% (inactive) | –
63 | CCOc1ccc(C(=O)c2cn(Cc3ccccc3OC)c3ccc(F)cc3c2=O)cc1 | 1.39% (inactive) | –
64 | O=C1NC(=O)N(c2ccc(F)cc2)C(=O)/C1=C/c1ccc2c(c1)CCCN2Cc1ccccc1 | – | 17.8 µM (active)
65 | Cc1nnc(NCc2ccccc2)c2c1nnn2Cc1ccc(F)cc1 | 5.94% (inactive) | –
66 | Fc1cc(Br)ccc1NC(=S)Nc1cccnc1 | – | 10 µM (active)
67 | CCc1ccc(NC(=O)CSc2nnc(-c3cnccn3)n2Cc2ccco2)cc1 | – | 39.8 µM (active)
68 | CCCC12CN3CC(C)(CN(C1)C3c1ccccc1Cl)C2=O (centres undefined) | 8.29% (inactive) | –
69 | COc1ccc(OC)c(-n2nnc(-c3nc(-c4cc(OC)c(OC)c(OC)c4)no3)c2C)c1 | 6.37% (inactive) | –
70 | COc1cc2c(cc1OC)C(COc1ccc(F)cc1)N(C(=O)c1ccccc1F)CC2 (centres undefined) | -1.72% (inactive) | –
71 | CCCN1CN=C(NS(=O)(=O)c2ccc(NC(C)=O)cc2)NC1 | 5.57% (inactive) | –
72 | O=C(c1cnn(-c2ccc(F)cc2)c1-n1cccc1)N1CCN(c2ccc(F)cc2)CC1 | 1.41% (inactive) | –
73 | COc1ccc(OC)c(C(c2nnnn2C(C)(C)C)N2CCc3ccccc3C2)c1 (centres undefined) | 9.36% (inactive) | –
74 | COc1ccc(C(=O)OCC(=O)N2CC(=O)Nc3ccccc32)cc1Br | 0.0642% (inactive) | –
75 | COc1ccccc1NC(=O)c1oc2ccccc2c1NC(=O)C(C)C | 4.86% (inactive) | –

Row | Compound | activity change, negative = inhibition | Potency
76 | Cc1cc(NC(=O)COn2nnc3ccccc32)no1 | 0.17% (inactive) | –
77 | O=C(C1=C[C@H](c2coc3ccccc3c2=O)C[C@H](OCc2ccc(CO)cc2)O1)N1CCN(Cc2ccccc2)CC1 | -28.2% (inactive) | –
78 | Cc1ccccc1NC(=S)NNC(=O)c1cccc(Br)c1 | -0.509% (inactive) | –
79 | CCOc1ccc(C(C)NC(=O)CN2C(=O)NC3(CCCCC3)C2=O)cc1OCC (centres undefined) | 1.76% (inactive) | –
80 | O=C(NNC(=S)Nc1ccc(Br)cc1Cl)c1ccco1 | -15.5% (inactive) | –
81 | COc1cc(Cl)c(NC(=O)CC(C)S(=O)(=O)c2cc3c(cc2C)NC(=O)CO3)c(OC)c1 (centres undefined) | -4.41% (inactive) | –
82 | O=c1c2ccccc2oc2nc(C3CCCCC3)n(Cc3ccco3)c(=O)c12 | -23.6% (inactive) | –
83 | COc1cccc(CNCCSc2nnnn2C)c1OCc1ccccc1Cl | -1.07% (inactive) | –
84 | Cc1ccc(NC(=O)CSc2nc3ccccc3c3nc(CCn4cncc4C)nn23)cc1F | -0.64% (inactive) | –
85 | Cn1c(SCC(=O)Nc2nccs2)nnc1-c1cccnc1 | -0.988% (inactive) | –
86 | Cc1nn(Cc2ccc(F)cc2)c(C)c1NC(=O)c1cc(CC(C)C)on1 | 0.928% (inactive) | –
87 | COc1cccc(C(=O)NC2(C(F)(F)F)C(=O)Nc3c2c(=O)[nH]c(=O)n3-c2ccc(C)cc2)c1 (centres undefined) | 6.41% (inactive) | –
88 | CCOc1ccc2oc(=O)cc(CN3CCN(C(=O)c4ccc(F)cc4)CC3)c2c1 | -23.7% (inactive) | –
89 | CSc1ccc(CCNC(=O)c2cnn(-c3ccccc3)c2-n2cccc2)cc1 | 5.93% (inactive) | –
90 | COc1ccc(SC[C@H](Cc2ccccc2)N2CCN(CCc3ccccc3)CCC2=O)cc1 | – | 17.8 µM (active)
91 | Cc1ccc(-c2nc(CS(=O)(=O)CC(=O)NCc3ccc4c(c3)OCO4)c(C)o2)cc1 | – | 20 µM (active)
92 | CCOC(=O)NNC(=O)c1ccc(Cl)cc1 | 9.66% (inactive) | –
93 | O=S(=O)(c1ccccc1)c1nc(-c2ccc(Cl)cc2Cl)oc1N1CCCCC1 | -2.81% (inactive) | –
94 | CN(C(=O)c1ccc2c(c1)N(Cc1cccc(Cl)c1)C(=O)c1ccccc1S2=O)C1CCCCC1 (centres undefined) | 13.3% (inactive) | –
95 | Cc1ccc(C(=O)Cn2cc([N+](=O)[O-])nc2C)cc1 | -5.61% (inactive) | –
96 | O=C(c1ccco1)n1nc(-c2ccc(Cl)cc2)nc1NCc1ccccc1 | -1.85% (inactive) | –
97 | CCCSc1nc2sc3c(c2c(=O)n1-c1cccc(Br)c1)CC(C)(C)OC3 | 7.71% (inactive) | –
98 | O=C(CC(Cc1ccccc1)C(=O)O)NCCc1ccc2c(c1)OCO2 (centres undefined) | -1.4% (inactive) | –
99 | O=C(NCc1ccccc1)C1=C[C@@H](c2ccc(C(F)(F)F)cc2)C[C@@H](OCc2ccc(CO)cc2)O1 | -28.1% (inactive) | –
